Measured values: publication PMC7862700, “An all-to-all approach to the identification of sequence-specific readers for epigenetic DNA modifications on cytosine”

Experiments:
Assay in all cases: DAPPL (digital affinity profiling via proximity ligation, sequencing); 10 mM Tris-HCl pH 7.5, 50 mM NaCl, 1 mM DTT, 4% glycerol, room temperature, 30 min; GST-TFs on glutathione beads, 16-mer random dsDNA library, 0.1% formaldehyde crosslink after washing; high values mean tight binding
FLI1 = target: T1, FLI1 (Homo sapiens, UniProt Q01543 1-452); conditions: protein: recombinant; tags: N-terminal GST; dsDNA, one strand shown
T1 sequence: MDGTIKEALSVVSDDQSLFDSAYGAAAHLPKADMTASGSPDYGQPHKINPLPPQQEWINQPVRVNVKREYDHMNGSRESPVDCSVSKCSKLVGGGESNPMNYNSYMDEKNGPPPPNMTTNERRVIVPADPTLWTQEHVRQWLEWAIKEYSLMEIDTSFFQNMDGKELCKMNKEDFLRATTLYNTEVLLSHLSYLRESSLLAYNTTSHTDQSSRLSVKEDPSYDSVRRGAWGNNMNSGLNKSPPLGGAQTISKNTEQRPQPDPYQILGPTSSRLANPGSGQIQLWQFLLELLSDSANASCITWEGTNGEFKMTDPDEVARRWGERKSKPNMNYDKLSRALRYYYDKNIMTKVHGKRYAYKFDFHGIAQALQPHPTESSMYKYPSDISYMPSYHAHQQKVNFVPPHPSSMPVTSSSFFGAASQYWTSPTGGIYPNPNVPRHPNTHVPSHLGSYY
Outline: (§1)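 The binding signal reported is, for every hexamer, its read frequency for a factor over its read frequency for the tag-only sample. Reads came from pools of yeast-expressed, GST-fused human transcription factors on glutathione beads, barcoded with DNA and mixed with that sample, which were incubated with 200 nmole of a random double-stranded 16-mer DNA library in Tris/NaCl/DTT/glycerol buffer at room temperature for 30 min. After washing, the pools were crosslinked with 0.1% formaldehyde, proximity-ligated with BsaI/T4 ligase for 1 h at 37 °C, PCR-amplified and sequenced on an Illumina NextSeq500.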

ELK1 = target: T2, ELK1 (Homo sapiens, UniProt P19419 1-428); conditions: protein: recombinant; tags: N-terminal GST; dsDNA, one strand shown
T2 sequence: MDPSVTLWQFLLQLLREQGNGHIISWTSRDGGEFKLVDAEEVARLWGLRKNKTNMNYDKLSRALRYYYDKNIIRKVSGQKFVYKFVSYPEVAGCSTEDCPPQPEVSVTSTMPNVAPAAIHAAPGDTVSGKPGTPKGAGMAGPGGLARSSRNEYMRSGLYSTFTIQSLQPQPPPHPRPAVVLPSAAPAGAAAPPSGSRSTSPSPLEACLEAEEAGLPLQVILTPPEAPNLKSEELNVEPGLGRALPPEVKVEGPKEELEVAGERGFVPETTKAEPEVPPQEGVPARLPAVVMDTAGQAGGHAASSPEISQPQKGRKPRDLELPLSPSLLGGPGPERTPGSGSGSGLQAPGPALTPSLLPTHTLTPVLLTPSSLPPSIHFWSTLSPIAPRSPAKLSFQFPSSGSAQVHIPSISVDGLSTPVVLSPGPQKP
Outline: as §1

GABPA = target: T3, GABPA (Homo sapiens, UniProt Q06546 1-454); conditions: protein: recombinant; tags: N-terminal GST; dsDNA, one strand shown
T3 sequence: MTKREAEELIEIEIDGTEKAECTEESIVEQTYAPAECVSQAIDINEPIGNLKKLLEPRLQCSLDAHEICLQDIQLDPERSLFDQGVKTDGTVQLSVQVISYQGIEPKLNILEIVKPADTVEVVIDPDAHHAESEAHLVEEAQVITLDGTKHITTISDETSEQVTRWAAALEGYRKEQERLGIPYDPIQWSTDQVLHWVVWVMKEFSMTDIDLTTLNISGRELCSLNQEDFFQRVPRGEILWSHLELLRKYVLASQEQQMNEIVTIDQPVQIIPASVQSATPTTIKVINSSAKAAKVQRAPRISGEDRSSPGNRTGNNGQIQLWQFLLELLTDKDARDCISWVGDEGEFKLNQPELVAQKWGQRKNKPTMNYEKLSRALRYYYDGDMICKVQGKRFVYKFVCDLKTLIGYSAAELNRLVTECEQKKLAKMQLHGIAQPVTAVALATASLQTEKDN
Outline: as §1

ERG = target: T4, ERG (Homo sapiens, UniProt P11308 1-479); conditions: protein: recombinant; tags: N-terminal GST; dsDNA, one strand shown
T4 sequence: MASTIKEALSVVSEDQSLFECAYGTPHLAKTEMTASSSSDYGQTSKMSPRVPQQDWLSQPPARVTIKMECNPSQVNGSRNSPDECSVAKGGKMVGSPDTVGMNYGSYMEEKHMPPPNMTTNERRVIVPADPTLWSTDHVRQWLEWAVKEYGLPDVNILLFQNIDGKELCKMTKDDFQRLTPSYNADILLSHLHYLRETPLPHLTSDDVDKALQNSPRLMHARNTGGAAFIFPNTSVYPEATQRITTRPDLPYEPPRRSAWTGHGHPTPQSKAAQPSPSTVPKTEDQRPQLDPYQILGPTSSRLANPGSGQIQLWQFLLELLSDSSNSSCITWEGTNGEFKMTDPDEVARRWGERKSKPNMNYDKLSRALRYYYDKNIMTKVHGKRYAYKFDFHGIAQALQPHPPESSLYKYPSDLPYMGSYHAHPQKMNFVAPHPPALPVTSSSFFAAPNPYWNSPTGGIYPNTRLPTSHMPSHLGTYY
Outline: as §1

ELF1 = ELF1 (Homo sapiens, UniProt P32519 1-619); conditions: protein: recombinant; tags: N-terminal GST; dsDNA, one strand shown
Outline: as §1

EHF = target: T5, EHF (Homo sapiens, UniProt Q9NZC4 1-300); conditions: protein: recombinant; tags: N-terminal GST; dsDNA, one strand shown
T5 sequence: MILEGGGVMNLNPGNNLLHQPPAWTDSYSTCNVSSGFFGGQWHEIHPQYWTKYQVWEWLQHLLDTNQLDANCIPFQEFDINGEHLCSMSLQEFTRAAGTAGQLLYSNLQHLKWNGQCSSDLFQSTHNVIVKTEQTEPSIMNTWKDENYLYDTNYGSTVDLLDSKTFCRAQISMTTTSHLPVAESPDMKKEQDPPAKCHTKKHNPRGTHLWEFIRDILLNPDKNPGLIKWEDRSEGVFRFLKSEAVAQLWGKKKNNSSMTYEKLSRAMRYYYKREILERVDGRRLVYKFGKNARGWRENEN
Outline: as §1

SPI1 = SPI1 (Homo sapiens, UniProt P17947 1-270); conditions: protein: recombinant; tags: N-terminal GST; dsDNA, one strand shown
Outline: as §1

SPIB = SPIB (Homo sapiens, UniProt Q01892 1-262); conditions: protein: recombinant; tags: N-terminal GST; dsDNA, one strand shown
Outline: as §1

ELK3 = target: T6, ELK3 (Homo sapiens, UniProt P41970 1-407); conditions: protein: recombinant; tags: N-terminal GST; dsDNA, one strand shown
T6 sequence: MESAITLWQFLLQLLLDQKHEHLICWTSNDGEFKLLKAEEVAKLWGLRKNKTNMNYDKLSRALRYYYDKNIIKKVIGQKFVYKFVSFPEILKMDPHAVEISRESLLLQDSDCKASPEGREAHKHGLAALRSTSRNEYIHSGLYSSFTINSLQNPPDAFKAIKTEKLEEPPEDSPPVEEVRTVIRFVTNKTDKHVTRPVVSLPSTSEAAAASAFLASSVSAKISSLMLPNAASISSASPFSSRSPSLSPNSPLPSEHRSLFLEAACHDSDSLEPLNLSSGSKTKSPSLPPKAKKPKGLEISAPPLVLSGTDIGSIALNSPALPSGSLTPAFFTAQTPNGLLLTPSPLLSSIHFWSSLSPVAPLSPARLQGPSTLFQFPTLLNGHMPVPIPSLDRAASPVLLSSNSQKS
Outline: as §1

FEV = target: T7, FEV (Homo sapiens, UniProt Q99581 1-238); conditions: protein: recombinant; tags: N-terminal GST; dsDNA, one strand shown
T7 sequence: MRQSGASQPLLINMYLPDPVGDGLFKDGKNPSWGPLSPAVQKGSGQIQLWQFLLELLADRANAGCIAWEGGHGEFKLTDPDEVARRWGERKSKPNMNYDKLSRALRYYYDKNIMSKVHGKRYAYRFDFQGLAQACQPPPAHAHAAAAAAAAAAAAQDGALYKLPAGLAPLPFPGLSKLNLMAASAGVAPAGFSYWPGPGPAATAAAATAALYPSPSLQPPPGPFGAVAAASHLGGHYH
Outline: as §1

ETV5 = ETV5 (Homo sapiens, UniProt P41161 1-510); conditions: protein: recombinant; tags: N-terminal GST; dsDNA, one strand shown
Outline: as §1

HSF1 = HSF1 (Homo sapiens, UniProt Q00613 1-529); conditions: protein: recombinant; tags: N-terminal GST; chain copies: 3; dsDNA, one strand shown
Outline: as §1

SPIC = target: T8, SPIC (Homo sapiens, UniProt Q8N5J4 1-248); conditions: protein: recombinant; tags: N-terminal GST; dsDNA, one strand shown
T8 sequence: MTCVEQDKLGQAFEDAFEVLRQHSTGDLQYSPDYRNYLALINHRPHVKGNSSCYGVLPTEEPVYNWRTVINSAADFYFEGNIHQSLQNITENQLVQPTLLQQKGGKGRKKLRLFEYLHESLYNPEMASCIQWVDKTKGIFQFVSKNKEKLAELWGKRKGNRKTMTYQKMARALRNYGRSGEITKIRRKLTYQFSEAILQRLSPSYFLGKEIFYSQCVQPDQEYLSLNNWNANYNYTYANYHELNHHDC
Outline: as §1

ELF4 = ELF4 (Homo sapiens, UniProt Q99607 1-663); conditions: protein: recombinant; tags: N-terminal GST; dsDNA, one strand shown
Outline: as §1

ELK4 = target: T9, ELK4 (Homo sapiens, UniProt P28324-2 1-405); conditions: protein: recombinant; tags: N-terminal GST; dsDNA, one strand shown
T9 sequence: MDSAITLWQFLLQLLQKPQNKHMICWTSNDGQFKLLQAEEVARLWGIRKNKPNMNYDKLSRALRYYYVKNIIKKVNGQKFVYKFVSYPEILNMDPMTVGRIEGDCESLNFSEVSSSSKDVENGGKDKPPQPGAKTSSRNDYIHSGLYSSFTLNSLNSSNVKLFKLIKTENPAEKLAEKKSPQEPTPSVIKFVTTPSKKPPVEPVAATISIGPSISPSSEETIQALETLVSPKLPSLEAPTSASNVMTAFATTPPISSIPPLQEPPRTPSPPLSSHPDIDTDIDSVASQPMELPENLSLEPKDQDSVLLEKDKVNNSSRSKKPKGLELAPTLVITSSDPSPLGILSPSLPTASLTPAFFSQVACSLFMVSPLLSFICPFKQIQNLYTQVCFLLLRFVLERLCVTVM
Outline: as §1

ETV2 = target: T10, ETV2 (Homo sapiens, UniProt O00321 1-342); conditions: protein: recombinant; tags: N-terminal GST; dsDNA, one strand shown
T10 sequence: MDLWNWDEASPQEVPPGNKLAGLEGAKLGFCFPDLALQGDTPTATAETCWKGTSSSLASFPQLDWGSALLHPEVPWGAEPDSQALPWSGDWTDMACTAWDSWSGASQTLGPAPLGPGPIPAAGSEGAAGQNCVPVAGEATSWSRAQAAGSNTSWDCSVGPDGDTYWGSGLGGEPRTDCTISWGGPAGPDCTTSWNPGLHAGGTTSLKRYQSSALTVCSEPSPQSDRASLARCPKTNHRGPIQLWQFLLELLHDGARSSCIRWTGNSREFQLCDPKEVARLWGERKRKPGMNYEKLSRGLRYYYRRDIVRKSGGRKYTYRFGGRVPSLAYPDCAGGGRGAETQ
Outline: as §1

ELF3 = target: T11, ELF3 (Homo sapiens, UniProt P78545 1-371); conditions: protein: recombinant; tags: N-terminal GST; dsDNA, one strand shown
T11 sequence: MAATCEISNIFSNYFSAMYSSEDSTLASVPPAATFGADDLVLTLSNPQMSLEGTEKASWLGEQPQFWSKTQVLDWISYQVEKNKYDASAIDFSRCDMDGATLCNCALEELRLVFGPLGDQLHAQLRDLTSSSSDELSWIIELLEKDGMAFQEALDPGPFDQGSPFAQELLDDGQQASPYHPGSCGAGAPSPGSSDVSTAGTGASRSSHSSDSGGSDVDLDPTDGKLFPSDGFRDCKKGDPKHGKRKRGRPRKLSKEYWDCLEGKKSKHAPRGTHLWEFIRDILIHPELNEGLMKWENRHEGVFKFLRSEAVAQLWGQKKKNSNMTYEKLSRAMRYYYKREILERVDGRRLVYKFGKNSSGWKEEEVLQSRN
Outline: as §1

CRX = CRX (Homo sapiens, UniProt O43186 1-299); conditions: protein: recombinant; tags: N-terminal GST; dsDNA, one strand shown
Outline: as §1

ETV1 = ETV1 (Homo sapiens, UniProt P50549 1-477); conditions: protein: recombinant; tags: N-terminal GST; dsDNA, one strand shown
Outline: as §1

Chain of ELF1 (P32519 whole entry): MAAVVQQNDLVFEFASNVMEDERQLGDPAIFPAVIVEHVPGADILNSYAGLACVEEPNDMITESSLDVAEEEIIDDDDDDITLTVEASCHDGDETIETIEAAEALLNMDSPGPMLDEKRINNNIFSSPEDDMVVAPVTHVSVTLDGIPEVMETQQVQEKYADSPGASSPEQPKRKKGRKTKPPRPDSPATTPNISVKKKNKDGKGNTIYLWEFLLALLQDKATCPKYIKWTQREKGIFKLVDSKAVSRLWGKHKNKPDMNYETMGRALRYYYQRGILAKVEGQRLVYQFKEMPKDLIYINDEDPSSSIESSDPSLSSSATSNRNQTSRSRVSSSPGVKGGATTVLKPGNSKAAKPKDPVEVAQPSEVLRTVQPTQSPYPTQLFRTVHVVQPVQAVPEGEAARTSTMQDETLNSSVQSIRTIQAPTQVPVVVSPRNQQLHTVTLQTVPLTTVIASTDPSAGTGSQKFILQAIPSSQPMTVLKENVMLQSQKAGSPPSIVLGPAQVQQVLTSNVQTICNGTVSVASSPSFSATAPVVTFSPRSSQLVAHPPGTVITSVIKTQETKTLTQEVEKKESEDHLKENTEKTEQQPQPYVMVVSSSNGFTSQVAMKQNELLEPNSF
Chain of ELF4 (Q99607 whole entry): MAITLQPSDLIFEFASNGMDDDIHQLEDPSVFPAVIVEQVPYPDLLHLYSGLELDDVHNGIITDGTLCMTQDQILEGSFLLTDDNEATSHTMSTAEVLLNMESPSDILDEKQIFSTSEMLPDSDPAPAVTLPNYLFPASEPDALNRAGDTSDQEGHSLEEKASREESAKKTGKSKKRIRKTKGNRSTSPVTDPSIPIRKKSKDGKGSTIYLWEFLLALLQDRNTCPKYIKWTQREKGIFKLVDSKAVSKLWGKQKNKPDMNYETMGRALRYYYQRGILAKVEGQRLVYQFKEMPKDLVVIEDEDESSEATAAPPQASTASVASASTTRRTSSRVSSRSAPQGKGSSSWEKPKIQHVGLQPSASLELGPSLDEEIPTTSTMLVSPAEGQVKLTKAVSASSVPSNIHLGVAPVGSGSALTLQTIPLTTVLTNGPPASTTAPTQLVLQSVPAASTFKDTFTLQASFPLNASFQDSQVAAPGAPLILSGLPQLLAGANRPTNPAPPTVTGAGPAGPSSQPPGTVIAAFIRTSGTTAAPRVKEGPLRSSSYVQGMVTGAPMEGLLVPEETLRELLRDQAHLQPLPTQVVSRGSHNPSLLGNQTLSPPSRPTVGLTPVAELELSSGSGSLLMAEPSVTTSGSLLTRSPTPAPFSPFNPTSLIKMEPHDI
Chain of SPIB (Q01892 whole entry): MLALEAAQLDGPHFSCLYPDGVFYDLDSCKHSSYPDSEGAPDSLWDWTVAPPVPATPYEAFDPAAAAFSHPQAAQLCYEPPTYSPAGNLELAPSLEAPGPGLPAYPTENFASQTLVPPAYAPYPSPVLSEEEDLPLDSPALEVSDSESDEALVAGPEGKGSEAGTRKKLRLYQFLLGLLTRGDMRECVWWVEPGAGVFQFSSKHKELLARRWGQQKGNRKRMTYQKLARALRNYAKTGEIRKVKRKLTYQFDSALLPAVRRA
Chain of CRX (O43186 whole entry): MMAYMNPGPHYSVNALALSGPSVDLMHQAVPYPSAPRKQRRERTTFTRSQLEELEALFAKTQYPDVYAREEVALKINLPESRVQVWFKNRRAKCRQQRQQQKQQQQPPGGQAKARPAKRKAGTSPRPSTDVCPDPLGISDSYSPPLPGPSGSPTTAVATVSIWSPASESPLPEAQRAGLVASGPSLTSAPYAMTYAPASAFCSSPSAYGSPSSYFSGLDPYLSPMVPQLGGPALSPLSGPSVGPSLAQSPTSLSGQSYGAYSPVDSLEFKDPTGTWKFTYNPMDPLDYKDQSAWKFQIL
Chain of ETV5 (P41161 whole entry): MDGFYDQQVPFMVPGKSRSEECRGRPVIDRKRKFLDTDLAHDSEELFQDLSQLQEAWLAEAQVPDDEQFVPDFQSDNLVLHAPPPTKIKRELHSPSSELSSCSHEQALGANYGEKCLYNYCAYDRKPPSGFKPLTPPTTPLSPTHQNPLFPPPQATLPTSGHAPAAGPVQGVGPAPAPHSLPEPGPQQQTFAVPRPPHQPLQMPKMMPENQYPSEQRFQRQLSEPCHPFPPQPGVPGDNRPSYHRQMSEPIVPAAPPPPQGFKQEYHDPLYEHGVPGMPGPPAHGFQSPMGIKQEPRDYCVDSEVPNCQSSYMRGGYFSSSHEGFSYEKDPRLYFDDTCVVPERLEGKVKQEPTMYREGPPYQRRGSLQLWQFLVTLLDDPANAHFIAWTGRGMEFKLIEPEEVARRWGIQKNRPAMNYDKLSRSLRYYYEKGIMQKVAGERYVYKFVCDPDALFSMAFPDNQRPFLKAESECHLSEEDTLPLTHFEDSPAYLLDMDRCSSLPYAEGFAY
Chain of ETV1 (P50549 whole entry): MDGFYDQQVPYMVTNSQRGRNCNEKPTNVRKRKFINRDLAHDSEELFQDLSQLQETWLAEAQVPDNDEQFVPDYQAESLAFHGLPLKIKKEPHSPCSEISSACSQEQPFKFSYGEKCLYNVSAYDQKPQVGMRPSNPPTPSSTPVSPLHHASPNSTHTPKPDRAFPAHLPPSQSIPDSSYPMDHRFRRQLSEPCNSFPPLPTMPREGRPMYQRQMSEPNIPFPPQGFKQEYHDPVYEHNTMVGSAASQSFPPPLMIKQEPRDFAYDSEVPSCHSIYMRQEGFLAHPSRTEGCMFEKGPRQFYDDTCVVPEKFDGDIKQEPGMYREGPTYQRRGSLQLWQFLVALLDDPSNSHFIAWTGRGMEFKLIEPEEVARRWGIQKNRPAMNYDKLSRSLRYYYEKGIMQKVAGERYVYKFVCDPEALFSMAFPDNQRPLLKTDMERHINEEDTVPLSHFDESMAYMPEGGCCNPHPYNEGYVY
Chain of HSF1 (Q00613 whole entry): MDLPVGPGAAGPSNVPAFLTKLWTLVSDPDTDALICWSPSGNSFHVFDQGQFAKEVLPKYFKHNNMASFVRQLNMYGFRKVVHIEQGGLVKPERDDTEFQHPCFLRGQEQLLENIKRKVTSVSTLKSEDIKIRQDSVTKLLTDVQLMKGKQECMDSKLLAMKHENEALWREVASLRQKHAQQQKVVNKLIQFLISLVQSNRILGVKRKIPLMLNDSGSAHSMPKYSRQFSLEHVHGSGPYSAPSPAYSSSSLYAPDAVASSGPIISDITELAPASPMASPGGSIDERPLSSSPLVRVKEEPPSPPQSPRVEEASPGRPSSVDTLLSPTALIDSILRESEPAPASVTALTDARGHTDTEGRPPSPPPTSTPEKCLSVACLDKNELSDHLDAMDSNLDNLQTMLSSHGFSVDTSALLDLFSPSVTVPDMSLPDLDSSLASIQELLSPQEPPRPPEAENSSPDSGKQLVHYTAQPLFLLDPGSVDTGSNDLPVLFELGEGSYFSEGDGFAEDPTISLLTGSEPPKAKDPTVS

TGTATT
binding signal (FLI1): 1.38 fold enrichment (6-mer frequency, TF over GST control)
binding signal (ELK1): 1.31 fold enrichment (6-mer frequency, TF over GST control)
binding signal (GABPA): 1.33 fold enrichment (6-mer frequency, TF over GST control)
binding signal (ERG): 1.32 fold enrichment (6-mer frequency, TF over GST control)
binding signal (ELF1): 1.37 fold enrichment (6-mer frequency, TF over GST control)
binding signal (EHF): 1.34 fold enrichment (6-mer frequency, TF over GST control)
binding signal (SPI1): 1.28 fold enrichment (6-mer frequency, TF over GST control)
binding signal (SPIB): 1.28 fold enrichment (6-mer frequency, TF over GST control)
binding signal (ELK3): 1.43 fold enrichment (6-mer frequency, TF over GST control)
binding signal (FEV): 1.34 fold enrichment (6-mer frequency, TF over GST control)
binding signal (ETV5): 1.33 fold enrichment (6-mer frequency, TF over GST control)
binding signal (HSF1): 1.3 fold enrichment (6-mer frequency, TF over GST control)
binding signal (SPIC): 1.4 fold enrichment (6-mer frequency, TF over GST control)
binding signal (ELF4): 1.36 fold enrichment (6-mer frequency, TF over GST control)
binding signal (ELK4): 1.33 fold enrichment (6-mer frequency, TF over GST control)
binding signal (ETV2): 1.32 fold enrichment (6-mer frequency, TF over GST control)
binding signal (ELF3): 1.24 fold enrichment (6-mer frequency, TF over GST control)
binding signal (CRX): 1.56 fold enrichment (6-mer frequency, TF over GST control)
binding signal (ETV1): 1.4 fold enrichment (6-mer frequency, TF over GST control)
